{"source": "PubChem BioAssay (Tox21)", "note": "Results filed as inconclusive are left out. The source made the active and inactive calls. The call rests on the fitted dose curve; in most records, active means well fitted activation curve with a large enough effect in the signal ratio in the repeat runs (not every such curve was filed as active); inconclusive means weak or mixed curves, or effect the other way; inactive means no such curve, though single readings can be large or run the other way; the % refers to the signal ratio. On the % scale 0 is the no-effect control and ±100 the full control effect.", "data": [{"target": "Peroxisome proliferator-activated receptor gamma (Homo sapiens) (UniProt P37231)", "sequence (P37231 whole entry, looked up)": "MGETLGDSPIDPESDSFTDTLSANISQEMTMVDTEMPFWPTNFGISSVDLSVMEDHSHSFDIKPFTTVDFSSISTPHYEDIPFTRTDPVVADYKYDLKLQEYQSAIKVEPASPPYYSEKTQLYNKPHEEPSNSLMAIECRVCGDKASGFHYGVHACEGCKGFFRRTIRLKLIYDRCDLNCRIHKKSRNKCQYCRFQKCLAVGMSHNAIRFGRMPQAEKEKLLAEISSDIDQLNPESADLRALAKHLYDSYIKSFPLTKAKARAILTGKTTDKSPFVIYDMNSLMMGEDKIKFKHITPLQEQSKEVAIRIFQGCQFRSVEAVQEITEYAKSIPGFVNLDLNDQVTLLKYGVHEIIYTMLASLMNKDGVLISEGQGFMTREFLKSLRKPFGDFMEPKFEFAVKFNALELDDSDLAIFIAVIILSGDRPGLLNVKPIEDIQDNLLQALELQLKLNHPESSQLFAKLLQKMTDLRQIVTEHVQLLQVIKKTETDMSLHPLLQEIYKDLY", "test": "qHTS assay to identify small molecule agonists of the peroxisome proliferator-activated receptor gamma (PPARg) signaling pathway (AID 743094)", "conditions": "HEK293H PPARg-UAS-bla, beta-lactamase FRET ratio, 17 h; series mostly up to 57 µM; activation: at the top concentration", "source_text": "U.S. Tox21 Program National Center for Advancing Translational Sciences [NCATS] NIH Chemical Genomics Center [NCGC] U.S. Environmental Protection Agency [EPA] National Institutes of Environmental Health Sciences [NIEHS] National Toxicology Program [NTP] U.S. Food and Drug Administration [FDA] Tox21 Assay Overview: The peroxisome proliferator-activated receptors (PPARs) are lipid-activated transcription factors of the nuclear receptor superfamily with three distinct subtypes namely PPAR alpha, PPAR delta (also called PPAR beta) and PPAR gamma (PPARg). All these subtypes heterodimerize with Retinoid X receptor (RXR) and these heterodimers regulate transcription of various genes. PPAR-gamma receptor (glitazone receptor) is involved in the regulation of glucose and lipid metabolism. To identify the compounds that activate PPAR-gamma signaling, GeneBLAzer PPAR gamma UAS-bla HEK293H cell line (Invitrogen, Carlsbad, CA, USA) containing a beta-lactamase reporter gene under control of the control of an upstream activator sequence (UAS) stably integrated into HEK293H cells was used to screen Tox21 compound library.\nTox21 Assay Protocol Summary: PPARg-bla cells were dispensed at 3000 cells/6uL/well in 1536-well black wall/clear bottom plates using a Multidrop Combi (Thermo Fisher Scientific, Waltham, MA) dispenser. After the assay plates were incubated at 37C and 5% CO2 for 5 h, 23 nL of compounds dissolved in DMSO, positive controls or DMSO only was transferred to the assay plate by a Pintool station (Kalypsys, San Diego, CA). The assay plates were incubated at 37C for 17 h. After 1 uL of LiveBLAzerTM B/G FRET substrate was added using a Bioraptr Flying Reagent Dispenser (FRD) workstation (Beckman Coulter, Indianapolis, IN, USA), the plates were incubated at room temperature for 1 h, and fluorescence intensity was measured by an Envision plate reader (PerkinElmer, Shelton, CT).", "values": [{"smiles": "CCCCN(N=O)C(=N)N[N+](=O)[O-]", "activation": "4.37% [at 78.9 µM] (inactive)"}, {"smiles": "CCCN(CCC)c1c([N+](=O)[O-])cc(S(C)(=O)=O)cc1[N+](=O)[O-]", "activation": "2.21% (inactive)"}, {"smiles": "CC(=O)c1cc2c(cc1C)C(C)(C)C(C)CC2(C)C", "note": "(stereo not given)", "activation": "4.3% (inactive)"}, {"smiles": "O=C(CBr)OCc1ccccc1", "activation": "-0.437% (inactive)"}, {"smiles": "O=NN1CCCCCC1", "activation": "5.95% (inactive)"}, {"smiles": "C=CCC1([C@H](C)CCC)C(=O)NC(=O)NC1=O", "activation": "-0.865% (inactive)"}, {"smiles": "O=C(OC1CCCCC1)c1ccccc1C(=O)OC1CCCCC1", "activation": "0.494% [at 78.9 µM] (inactive)"}, {"smiles": "O=C(CBr)c1ccccc1", "activation": "-6.8% [at 78.9 µM] (inactive)"}, {"smiles": "O=S1OC[C@@H]2[C@H](CO1)[C@]1(Cl)C(Cl)=C(Cl)[C@@]2(Cl)C1(Cl)Cl", "note": "(stereo not given in full)", "activation": "-0.156% (inactive)"}, {"smiles": "CC[C@H]1C[C@H]2[C@@H]3CCC4=CC(=O)CC[C@@H]4[C@H]3CC[C@]2(C)[C@H]1O", "activation": "1.55% (inactive)"}, {"smiles": "O=C(O)c1ccccc1C(=O)Nc1cccc2ccccc12", "activation": "-2.61% (inactive)"}, {"smiles": "CCC(Cl)CCl", "note": "(stereo not given)", "activation": "2.11% [at 78.9 µM] (inactive)"}, {"smiles": "C=C(C#N)CCC#N", "activation": "-1.28% (inactive)"}, {"smiles": "CC(C)=CCOc1c2occc2cc2ccc(=O)oc12", "activation": "-1.46% (inactive)"}, {"smiles": "CCCCC(CC)COP(=O)(Oc1ccccc1)Oc1ccccc1", "note": "(stereo not given)", "activation": "3.42% (inactive)"}, {"smiles": "BrCCCCBr", "activation": "-1.53% (inactive)"}, {"smiles": "CC(C)N(C(=O)COc1nnc(C(F)(F)F)s1)c1ccc(F)cc1", "activation": "0.578% (inactive)"}, {"smiles": "CCOP(=S)(OCC)Oc1cc(Cl)c(Br)cc1Cl", "activation": "0.223% (inactive)"}, {"smiles": "CC(=O)C(C)(C)C", "activation": "-3.38% [at 78.9 µM] (inactive)"}, {"smiles": "COc1nn(C(=O)NS(=O)(=O)c2ccccc2OC(F)(F)F)c(=O)n1C", "activation": "-1.5% (inactive)"}, {"smiles": "COC(=O)c1cncn1C(C)c1ccccc1", "note": "(stereo not given)", "activation": "-0.223% (inactive)"}, {"smiles": "CC(c1ccc(O)cc1)(c1ccc(O)cc1)c1ccc(O)cc1", "activation": "-7.56% (inactive)"}, {"smiles": "Cc1cc(=O)[nH]o1", "activation": "-3.44% [at 78.9 µM] (inactive)"}, {"smiles": "Clc1cc(C(Cl)(Cl)Cl)cnc1Cl", "activation": "1.26% (inactive)"}, {"smiles": "O=C1C(Cl)C(CCl)CN1c1cccc(C(F)(F)F)c1", "note": "(stereo not given)", "activation": "-2.07% (inactive)"}, {"smiles": "O=C1C(=O)c2cccc3cccc1c23", "activation": "-7.28% (inactive)"}, {"smiles": "CCCCNP(N)(N)=S", "activation": "3.5% (inactive)"}, {"smiles": "COc1cc(Cl)c(OC)cc1Cl", "activation": "2.49% (inactive)"}, {"smiles": "C=CC(=O)OC(C)(C)C", "activation": "4.5% (inactive)"}, {"smiles": "[CH3][Sn]([CH3])([Cl])[Cl]", "activation": "-12.8% [at 78.9 µM] (inactive)"}, {"smiles": "c1ccc(C2CC2)c(OCC2=NCCN2)c1", "activation": "-1.47% (inactive)"}, {"smiles": "O=C(O)C(F)(F)C(F)(F)C(F)(F)C(F)(F)C(F)(F)C(F)(F)C(F)(F)C(F)(F)C(F)(F)C(F)(F)F", "activation": "1.13% (inactive)"}, {"smiles": "O=C1c2ccccc2C(=O)C1C(=O)C(c1ccccc1)c1ccccc1", "activation": "-7.78% (inactive)"}, {"smiles": "C=CCOC(C)=O", "activation": "2.85% (inactive)"}, {"smiles": "NC(=O)CI", "activation": "-2.21% [at 78.9 µM] (inactive)"}, {"smiles": "Nc1nc(=S)[nH][nH]1", "activation": "0.306% (inactive)"}, {"smiles": "COC(=O)C(C)N(C(=O)Cc1ccccc1)c1c(C)cccc1C", "note": "(stereo not given)", "activation": "-7.52% (inactive)"}, {"smiles": "CS/C(C)=N/OC(=O)N(C)SN(C)C(=O)O/N=C(\\C)SC", "activation": "-0.783% (inactive)"}, {"smiles": "Cc1ccccc1C(=O)Nc1cccc(OC(C)C)c1", "activation": "-2.23% (inactive)"}, {"smiles": "C[C@H]1CNCCc2ccc(Cl)cc21", "activation": "-4.44% (inactive)"}]}]}
